Results on 64 compounds are retold here after PubChem BioAssay AID1851 (National Center for Advancing Translational Sciences (NCATS), 2009).

As a reminder, the AC50 is the concentration at which the activity in the assay is half-maximal.

Hit rate of the full screen: of about 16,000 compounds, about 5,100 (32%) were called active. Another 25% or so got no clear call; they are omitted. The list shows a part of the results. Unmarked numbers belong to inactive results. Calls follow the shape of the dose curve; as a rule, active = well fitted curve in the direction sought with a large enough effect; inconclusive = small, poorly fitted or top-dose-only effect, or effect the other way; inactive = no such curve, though single readings can be large or run the other way.
% is scaled to controls: 0 for no effect and ±100 for the full control effect.

This assay deals with Cytochrome P450 3A4 (Homo sapiens) (UniProt P08684). Put plainly: Cytochrome panel assay with activity outcomes. Particulars: recombinant CYP, pro-luciferin dealkylation, luminescence, p450-cyp3a4; series mostly up to 57.1 µM.
Sequence of Cytochrome P450 3A4 (Homo sapiens) (P08684 whole entry, looked up): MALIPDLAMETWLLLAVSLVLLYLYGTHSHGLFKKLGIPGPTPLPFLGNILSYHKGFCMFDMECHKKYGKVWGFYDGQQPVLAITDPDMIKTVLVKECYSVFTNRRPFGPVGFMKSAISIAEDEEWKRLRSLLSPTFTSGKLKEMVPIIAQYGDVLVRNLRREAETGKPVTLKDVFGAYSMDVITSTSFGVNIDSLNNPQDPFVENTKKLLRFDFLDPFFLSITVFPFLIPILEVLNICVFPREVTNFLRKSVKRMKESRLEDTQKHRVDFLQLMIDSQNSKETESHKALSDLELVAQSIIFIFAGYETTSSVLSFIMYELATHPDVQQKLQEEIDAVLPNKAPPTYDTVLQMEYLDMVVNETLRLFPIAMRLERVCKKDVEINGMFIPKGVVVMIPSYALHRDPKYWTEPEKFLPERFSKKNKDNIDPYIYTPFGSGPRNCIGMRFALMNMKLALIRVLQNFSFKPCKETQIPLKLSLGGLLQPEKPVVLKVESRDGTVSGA
Take `N#Cc1c(-c2cccs2)nc(SCC(=O)c2cccs2)[nH]c1=O`: the activity, negative = inhibition is -3.29% [at 2.29 µM]. As to `COc1ccc(NC(=O)c2ccc(C)cc2Cl)c([N+](=O)[O-])c1`, the half-maximal activity concentration (AC50) is 20 µM (active). With `Cc1nc(NC(=O)c2ccco2)sc1-c1csc(Nc2ccc(Cl)cc2Cl)n1`, the AC50 is 5.01 µM (active). On the same count and under the same terms, with `O=C(Nc1ccc(N2CCCCC2)cc1)c1cncc(Br)c1` the figure was 1.41 µM (active); with `CO[C@]1(C2=NCCN2)COc2ccccc2O1`, “inactive”; with `CS(=O)(=O)Nc1cccc(-c2cc(NCc3ccccc3)ncn2)c1`, 15.8 µM (active). With `CN(C)Cc1ccc(-c2cc3onc(-c4ccccc4)c3c(=O)n2C)cc1`, the activity, negative = inhibition was 8.36% [at 11.4 µM].

As for `C=C(C)C1Cc2nc(N)nc(C)c2C1` (centres undefined), the AC50 entry was “inactive”. In the case of `N#C[C@H](c1ccccc1)N1CCCN([C@@H](C#N)c2ccccc2)C1c1ccccc1O` (some centres undefined), the activity, negative = inhibition was -24.5% [at 11.4 µM].

Take `COc1cc(OC)c(NC(=S)Nc2cccc(C(C)=O)c2)cc1Cl`: the AC50 is 5.01 µM (active). Same read-out and setting: with `Cc1nc2c(C)cccn2c1/C(O)=C1\C(=O)C(=O)N(CCN2CCOCC2)C1c1cccs1` (centres undefined) the entry was “inactive”. Turning to `COC(=O)c1c(NC(=O)Cn2cc([N+](=O)[O-])cn2)sc2c1CCC2`, the AC50 is 14.1 µM (active). For the compound `CCCCCCCC/C=C\CCCCCCCC(=O)NCCc1ccc(O)c(O)c1`, the AC50 is 3.16 µM (active). Still for that read-out and setting: to `Cc1cccc(C)c1NC(=O)C[N+](C)(C)C` belongs “inactive”; to `COc1ccccc1NC(=O)Cn1nnc(-c2ccccc2NC(=O)c2cc3ccccc3oc2=O)n1`, 3.55 µM (active). `Cc1cc(OC(=O)c2ccccc2Br)cc(=O)n1C`: the activity, negative = inhibition is -13.2% [at 11.4 µM]. The same measure, in the same setting: with `O=C(Cc1ccccc1)NC(=S)Nc1cc(C(F)(F)F)ccc1Cl` the figure was -7.93% [at 2.29 µM]; with `Cc1cccc(NC(=O)C2(c3ccc([N+](=O)[O-])cc3)CCCC2)c1`, -2.71% [at 2.29 µM]. Regarding `O=C(c1csnn1)N1CCC2(CC1)CN(Cc1cc(C(F)(F)F)cc(C(F)(F)F)c1)C2`, the AC50 entry is “inactive”. The same measure, in the same setting: with `Cc1cccc(CNc2cc(-c3cccc(NS(C)(=O)=O)c3)ncn2)c1` the figure was 2 µM (active); with `Cc1ccc(C2C3=C(CCCC3=O)Nc3nc(SCC(=O)NCc4ccco4)[nH]c(=O)c32)cc1` (centres undefined), 7.94 µM (active); with `N[C@H](C(=O)O)c1ccc(C(=O)O)c(O)c1`, “inactive”. Still for that read-out and setting: with `COc1ccc2nc(N3C(=O)CC(Cc4ccc(Cl)cc4)C3=O)sc2c1` (centres undefined) the entry was “inactive”; with `Cc1cnc(CNc2ncncc2-c2ccc3c(c2)OCO3)cn1`, 1.58 µM (active). Consider `COC(=O)/C=C/CSC1=N/C(=C/c2ccc(-n3cncn3)cc2)C(=O)N1`, for which the AC50 was 2 µM (active). On the same count and under the same terms, to `Cc1nc2ccccc2nc(C)c1=NO` belongs “inactive”; to `CC(=O)c1c(N=CN(C)C)nc(C)nc1-c1ccccc1`, “inactive”.

For `Cc1cc(C)cc(N(C(=O)c2ccccn2)C(C(=O)NC2CCCCC2)c2cccs2)c1` (centres undefined), the AC50 was 5.01 µM (active).

Regarding `CC(C)CC(C(=O)NCC1CCCO1)N(C(=O)Cn1nnc(-c2ccc(F)cc2)n1)c1ccccc1F` (centres undefined), the half-maximal activity concentration (AC50) is 14.1 µM (active). `CCNS(=O)(=O)c1ccc(NS(C)(=O)=O)cc1`: the AC50 result was “inactive”. Still for that read-out and setting: to `CCCC/C=C/C(NC(=O)c1ccccc1)c1ccccc1` (centres undefined) belongs 15.8 µM (active); to `c1ccc2c(c1)ncn2Cc1nnc2sc(-c3ccc4c(c3)OCO4)nn12`, 2.24 µM (active); to `CN1CCN(c2ncc3nc(-c4cn(C)c5ccccc45)c(=O)n(-c4ccccc4)c3n2)CC1`, 25.1 µM (active). Still for that read-out and setting: with `CCCCC(C=O)NC(=O)C(CC(C)C)NC(=O)OCc1ccccc1` (centres undefined) the figure was 15.8 µM (active). As for `NS(=O)(=O)c1cc2c(cc1Cl)N[C@@H](CC1CCCC1)NS2(=O)=O`, the AC50 entry is “inactive”.

With `O=C(c1cccc(F)c1)N1CCC[C@@]2(CCN(c3ccncc3)C2)C1`, the concentration at half-maximal activity (AC50) is 0.316 µM (active).

Turning to `CCOc1ccc(N2C(=O)/C(=C/c3cccs3)N(CC(=O)OC)C2=S)cc1`, the AC50 entry was “inactive”. The same measure, in the same setting: with `Cc1cccc(NC(=O)CSc2nnnn2C)n1` the entry was “inactive”.

As to `CCCCCC1=C2CNC(Cc3ccccc3)(C(=O)OC)C=C2C(C)C1=O` (centres undefined), the half-maximal activity concentration (AC50) was 15.8 µM (active). Take `COc1ccc(NC(C)=O)cc1NC(=O)CN1CCN(CC(=O)Nc2ccccc2Cl)CC1`: the half-maximal activity concentration (AC50) was 12.6 µM (active). As to `CCN(C(=O)CSc1nc2cc(C(=O)OC)ccc2c(=O)n1Cc1ccco1)c1cccc(C)c1`, the AC50 result was “inactive”. For the compound `O=C(O)c1cc(-c2ccc3cc4c(cc3c2)OCO4)nc2ccccc12`, the activity, negative = inhibition was -17.7% [at 11.4 µM]. `Cc1ccc(C)c(/C(O)=C2\C(=O)C(=O)N(Cc3cccnc3)C2c2cccnc2)c1` (centres undefined): the AC50 entry was “inactive”. On the same count and under the same terms, to `COC(=O)c1[nH]c2ccc(Br)cc2c1NC(=O)CN1CCN(C2CCCCC2)CC1` belongs 14.1 µM (active); to `NC1=NC2(CCCCCC2)n2c(nc3ccccc32)N1`, “inactive”. Regarding `COC(=O)/C=C\c1cc(O)ccc1O`, the AC50 result was “inactive”. Same read-out and setting: to `O=C(Nc1ccc(-n2nncc2-c2ccco2)cc1)c1ccc(F)cc1` belongs 0.708 µM (active).

As to `Cc1nc2ccccn2c1/C(O)=C1\C(=O)C(=O)N(CCCn2ccnc2)C1c1ccncc1` (centres undefined), the AC50 is 11.2 µM (active).

For the compound `CCOC(=O)N/N=C1/C[C@@H](O)[C@@H](O)[C@@H]2[C@@H]3C(=O)N([C@@H](C)c4ccccc4)C(=O)[C@H]3CC[C@H]12`, the activity, negative = inhibition was -23.4% [at 11.4 µM]. Still for that read-out and setting: with `CC(=O)Nc1ccc(S(=O)(=O)NCCc2ccc(F)cc2)cc1` the figure was -13.3% [at 2.29 µM].

Regarding `COc1cccc([C@@H]2Oc3ccc(OC)cc3/C(=N/O[C@@H](C)c3cc(-c4c(C)cc(C)cc4C)no3)[C@@H]2O)c1`, the AC50 was 1.58 µM (active). Consider `O=C(NCCCN1CCCC1=O)c1ccc(CNS(=O)(=O)c2ccc(F)cc2)cc1`, for which the activity, negative = inhibition is -13.5% [at 11.4 µM]. With `O=c1c[n+](CCCC[n+]2cc(=O)o[nH]2)[nH]o1`, the activity, negative = inhibition was -11.2% [at 11.4 µM].

In the case of `Cc1cccc(NC2=NC(=S)N(c3ccc(C(=O)O)cc3)C23CCCCC3)c1`, the activity, negative = inhibition was 10.4% [at 2.29 µM].

In the case of `CC(C)(C)c1nnc(NC(=O)NS(=O)(=O)c2ccccc2)s1`, the AC50 result is “inactive”. Still for that read-out and setting: with `O=C(Cn1nc(C(F)F)cc1C(F)F)N/N=C/c1ccc2c(c1)OCO2` the figure was 5.01 µM (active).

Take `CCN(CCO)Cc1csc2cccc(Br)c12`: the AC50 result was “inactive”. As to `Cc1ccc(NS(=O)(=O)c2ccc(OCC(=O)Nc3cccc([N+](=O)[O-])c3)c(C)c2)cc1`, the concentration at half-maximal activity (AC50) was 2 µM (active). Same read-out and setting: to `Cn1cc(-c2nc3cncnc3n(Cc3ccc(F)cc3)c2=O)c2ccccc21` belongs “inactive”; to `O=C1CC(N(O)C2CC(=O)N(Cc3ccccc3)C2=O)C(=O)N1Cc1ccccc1` (centres undefined), 10 µM (active); to `Cc1ccccc1N1CCN(C(=O)c2ccccc2NC(=O)/C=C\C(=O)O)CC1`, “inactive”. Take `Cn1c(=O)c2cc(S(=O)(=O)NCCC(=O)Nc3ccc(Cl)cc3)ccc2n(C)c1=O`: the AC50 entry is “inactive”. Consider `CCC[C@H]1C(=O)N2C(N(C)C)=Nc3ccc(C)cc3N2C1=O`, for which the AC50 entry is “inactive”.

Turning to `O=C(O)CCC(=O)N1CCc2cc(S(=O)(=O)NCc3cccs3)ccc21`, the AC50 result was “inactive”.
